# Paper PMC7862700, “An all-to-all approach to the identification of sequence-specific readers for epigenetic DNA modifications on cytosine”
# Columns and labels:
# Assay in all cases: DAPPL (digital affinity profiling via proximity ligation, sequencing); 10 mM Tris-HCl pH 7.5, 50 mM NaCl, 1 mM DTT, 4% glycerol, room temperature, 30 min; GST-TFs on glutathione beads, 16-mer random dsDNA library, 0.1% formaldehyde crosslink after washing; high values mean tight binding
# [1] = molecular target: T1, FLI1 (Homo sapiens, UniProt Q01543 1-452); conditions: protein: recombinant; tags: N-terminal GST; dsDNA, one strand shown
# T1 sequence: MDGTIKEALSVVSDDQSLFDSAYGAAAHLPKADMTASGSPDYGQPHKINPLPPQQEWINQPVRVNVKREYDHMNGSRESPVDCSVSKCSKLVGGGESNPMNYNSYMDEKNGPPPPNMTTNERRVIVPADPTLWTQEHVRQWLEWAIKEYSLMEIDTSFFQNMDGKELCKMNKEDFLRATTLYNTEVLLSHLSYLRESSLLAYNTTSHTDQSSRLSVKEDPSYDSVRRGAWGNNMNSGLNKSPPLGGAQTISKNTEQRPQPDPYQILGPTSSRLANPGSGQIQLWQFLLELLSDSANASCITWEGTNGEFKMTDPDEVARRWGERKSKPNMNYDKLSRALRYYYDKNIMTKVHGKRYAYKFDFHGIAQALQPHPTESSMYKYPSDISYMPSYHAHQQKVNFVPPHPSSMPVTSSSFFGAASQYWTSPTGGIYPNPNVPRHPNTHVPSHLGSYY
# In short: (§1)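 A tag-only sample was pooled with DNA-barcoded human transcription factors that had been expressed in yeast as GST fusions and captured on glutathione beads. The pools were incubated for 30 min at room temperature with 200 nmole of a random double-stranded 16-mer DNA library in Tris/NaCl/DTT/glycerol buffer, then washed, crosslinked with 0.1% formaldehyde, proximity-ligated (BsaI/T4 ligase, 1 h, 37 °C), PCR-amplified and sequenced on an Illumina NextSeq500. Binding signal is each hexamer's read frequency for a factor divided by its frequency for the tag-only sample.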
# [2] = molecular target: T2, ELK1 (Homo sapiens, UniProt P19419 1-428); conditions: protein: recombinant; tags: N-terminal GST; dsDNA, one strand shown
# T2 sequence: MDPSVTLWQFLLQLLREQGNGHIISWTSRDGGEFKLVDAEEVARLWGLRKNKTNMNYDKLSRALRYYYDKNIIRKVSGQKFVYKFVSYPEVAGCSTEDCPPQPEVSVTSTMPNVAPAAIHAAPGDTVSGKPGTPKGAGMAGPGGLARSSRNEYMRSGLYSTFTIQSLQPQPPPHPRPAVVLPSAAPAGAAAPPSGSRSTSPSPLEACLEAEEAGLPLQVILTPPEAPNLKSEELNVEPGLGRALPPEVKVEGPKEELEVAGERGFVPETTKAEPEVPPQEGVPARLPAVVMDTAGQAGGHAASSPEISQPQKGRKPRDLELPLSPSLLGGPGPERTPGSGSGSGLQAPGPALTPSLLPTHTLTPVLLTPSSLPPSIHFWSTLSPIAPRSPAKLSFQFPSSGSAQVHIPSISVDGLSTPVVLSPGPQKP
# In short: as §1
# [3] = molecular target: T3, GABPA (Homo sapiens, UniProt Q06546 1-454); conditions: protein: recombinant; tags: N-terminal GST; dsDNA, one strand shown
# T3 sequence: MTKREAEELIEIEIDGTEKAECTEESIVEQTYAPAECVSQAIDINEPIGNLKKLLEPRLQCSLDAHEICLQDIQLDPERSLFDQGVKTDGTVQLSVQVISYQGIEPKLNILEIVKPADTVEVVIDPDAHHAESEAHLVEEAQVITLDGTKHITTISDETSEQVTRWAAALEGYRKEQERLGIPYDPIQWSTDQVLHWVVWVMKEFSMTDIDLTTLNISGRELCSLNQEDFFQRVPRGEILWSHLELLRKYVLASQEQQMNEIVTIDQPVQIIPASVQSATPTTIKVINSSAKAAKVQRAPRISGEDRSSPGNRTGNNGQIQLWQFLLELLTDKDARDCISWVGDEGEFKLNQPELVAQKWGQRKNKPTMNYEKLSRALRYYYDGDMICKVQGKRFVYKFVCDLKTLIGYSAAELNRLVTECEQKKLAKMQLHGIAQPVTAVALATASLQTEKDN
# In short: as §1
# [4] = molecular target: T4, ERG (Homo sapiens, UniProt P11308 1-479); conditions: protein: recombinant; tags: N-terminal GST; dsDNA, one strand shown
# T4 sequence: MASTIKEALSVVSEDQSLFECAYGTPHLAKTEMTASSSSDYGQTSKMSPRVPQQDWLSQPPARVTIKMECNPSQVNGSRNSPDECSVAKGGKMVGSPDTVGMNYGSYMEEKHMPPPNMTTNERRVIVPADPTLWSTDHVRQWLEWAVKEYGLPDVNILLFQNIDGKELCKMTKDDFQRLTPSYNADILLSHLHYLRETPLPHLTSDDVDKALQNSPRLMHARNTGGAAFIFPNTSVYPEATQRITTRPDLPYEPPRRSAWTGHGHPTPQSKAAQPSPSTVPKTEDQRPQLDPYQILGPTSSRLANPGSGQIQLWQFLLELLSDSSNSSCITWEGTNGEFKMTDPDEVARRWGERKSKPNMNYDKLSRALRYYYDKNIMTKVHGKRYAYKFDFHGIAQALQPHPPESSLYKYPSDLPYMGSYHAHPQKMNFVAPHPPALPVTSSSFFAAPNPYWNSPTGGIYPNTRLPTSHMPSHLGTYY
# In short: as §1
# [5] = molecular target: ELF1 (Homo sapiens, UniProt P32519 1-619); conditions: protein: recombinant; tags: N-terminal GST; dsDNA, one strand shown
# ELF1, sequence (P32519 whole entry): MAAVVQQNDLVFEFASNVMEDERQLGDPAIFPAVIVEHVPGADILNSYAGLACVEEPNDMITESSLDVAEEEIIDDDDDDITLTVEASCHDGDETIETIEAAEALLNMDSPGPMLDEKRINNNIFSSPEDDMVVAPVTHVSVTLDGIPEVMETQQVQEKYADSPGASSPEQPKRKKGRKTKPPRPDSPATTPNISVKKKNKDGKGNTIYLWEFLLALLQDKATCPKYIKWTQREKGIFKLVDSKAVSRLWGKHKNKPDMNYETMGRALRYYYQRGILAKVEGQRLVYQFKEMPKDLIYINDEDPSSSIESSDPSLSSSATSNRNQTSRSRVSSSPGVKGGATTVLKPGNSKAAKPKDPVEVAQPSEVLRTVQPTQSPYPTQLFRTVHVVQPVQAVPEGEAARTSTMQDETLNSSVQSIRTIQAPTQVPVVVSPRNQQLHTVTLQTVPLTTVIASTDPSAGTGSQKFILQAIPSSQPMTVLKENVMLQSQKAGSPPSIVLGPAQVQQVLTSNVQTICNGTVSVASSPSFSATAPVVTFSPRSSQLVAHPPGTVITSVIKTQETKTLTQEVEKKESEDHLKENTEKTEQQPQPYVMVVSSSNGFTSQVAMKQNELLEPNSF
# In short: as §1
# [6] = molecular target: T5, EHF (Homo sapiens, UniProt Q9NZC4 1-300); conditions: protein: recombinant; tags: N-terminal GST; dsDNA, one strand shown
# T5 sequence: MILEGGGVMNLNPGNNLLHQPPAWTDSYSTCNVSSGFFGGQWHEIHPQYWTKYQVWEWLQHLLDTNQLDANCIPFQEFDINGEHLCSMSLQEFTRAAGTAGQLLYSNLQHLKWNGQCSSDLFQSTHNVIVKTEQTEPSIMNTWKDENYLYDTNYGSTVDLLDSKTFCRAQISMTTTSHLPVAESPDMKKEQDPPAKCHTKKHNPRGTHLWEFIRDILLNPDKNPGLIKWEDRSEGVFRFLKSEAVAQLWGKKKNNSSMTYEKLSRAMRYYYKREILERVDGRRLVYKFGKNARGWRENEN
# In short: as §1
# [7] = molecular target: SPI1 (Homo sapiens, UniProt P17947 1-270); conditions: protein: recombinant; tags: N-terminal GST; dsDNA, one strand shown
# In short: as §1
# [8] = molecular target: SPIB (Homo sapiens, UniProt Q01892 1-262); conditions: protein: recombinant; tags: N-terminal GST; dsDNA, one strand shown
# SPIB, sequence (Q01892 whole entry): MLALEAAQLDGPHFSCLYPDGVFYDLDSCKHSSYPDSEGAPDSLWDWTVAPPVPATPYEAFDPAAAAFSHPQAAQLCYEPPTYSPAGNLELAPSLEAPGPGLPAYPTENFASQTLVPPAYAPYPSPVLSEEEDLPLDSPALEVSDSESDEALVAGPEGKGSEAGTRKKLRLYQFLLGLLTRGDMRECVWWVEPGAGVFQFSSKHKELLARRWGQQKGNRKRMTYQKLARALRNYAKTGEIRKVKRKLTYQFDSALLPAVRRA
# In short: as §1
# [9] = molecular target: T6, ELK3 (Homo sapiens, UniProt P41970 1-407); conditions: protein: recombinant; tags: N-terminal GST; dsDNA, one strand shown
# T6 sequence: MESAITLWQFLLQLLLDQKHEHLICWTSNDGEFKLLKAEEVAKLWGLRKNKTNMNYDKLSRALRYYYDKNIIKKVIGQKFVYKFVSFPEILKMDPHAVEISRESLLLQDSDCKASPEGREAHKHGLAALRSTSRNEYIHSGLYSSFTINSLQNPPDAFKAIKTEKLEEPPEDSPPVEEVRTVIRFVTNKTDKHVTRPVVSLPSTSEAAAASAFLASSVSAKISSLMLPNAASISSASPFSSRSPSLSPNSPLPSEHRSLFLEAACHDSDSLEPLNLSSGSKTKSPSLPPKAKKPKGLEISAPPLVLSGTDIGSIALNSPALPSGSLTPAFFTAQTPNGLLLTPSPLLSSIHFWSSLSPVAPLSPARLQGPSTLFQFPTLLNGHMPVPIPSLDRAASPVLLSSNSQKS
# In short: as §1
# [10] = molecular target: T7, FEV (Homo sapiens, UniProt Q99581 1-238); conditions: protein: recombinant; tags: N-terminal GST; dsDNA, one strand shown
# T7 sequence: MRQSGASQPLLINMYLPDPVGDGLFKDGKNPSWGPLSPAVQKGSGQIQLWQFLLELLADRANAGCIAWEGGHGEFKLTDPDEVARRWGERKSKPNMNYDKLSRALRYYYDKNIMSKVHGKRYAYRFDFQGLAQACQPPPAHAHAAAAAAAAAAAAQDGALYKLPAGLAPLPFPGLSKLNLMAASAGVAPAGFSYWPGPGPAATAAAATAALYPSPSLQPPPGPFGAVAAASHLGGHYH
# In short: as §1
# [11] = molecular target: ETV5 (Homo sapiens, UniProt P41161 1-510); conditions: protein: recombinant; tags: N-terminal GST; dsDNA, one strand shown
# ETV5, sequence (P41161 whole entry): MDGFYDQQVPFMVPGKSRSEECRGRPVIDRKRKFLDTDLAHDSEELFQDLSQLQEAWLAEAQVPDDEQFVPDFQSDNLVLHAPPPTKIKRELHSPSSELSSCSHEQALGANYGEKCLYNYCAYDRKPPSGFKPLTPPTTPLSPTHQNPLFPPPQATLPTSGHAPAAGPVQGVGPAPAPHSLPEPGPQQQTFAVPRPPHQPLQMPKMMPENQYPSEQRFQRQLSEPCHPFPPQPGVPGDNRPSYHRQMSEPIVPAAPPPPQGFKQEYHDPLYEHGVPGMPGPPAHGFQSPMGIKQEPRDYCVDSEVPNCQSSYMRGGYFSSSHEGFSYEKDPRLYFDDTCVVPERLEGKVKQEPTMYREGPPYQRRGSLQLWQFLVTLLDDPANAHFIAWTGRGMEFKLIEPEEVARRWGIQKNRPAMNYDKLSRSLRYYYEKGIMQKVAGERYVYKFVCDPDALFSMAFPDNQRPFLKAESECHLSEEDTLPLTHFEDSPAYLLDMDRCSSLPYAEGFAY
# In short: as §1
# [12] = molecular target: HSF1 (Homo sapiens, UniProt Q00613 1-529); conditions: protein: recombinant; tags: N-terminal GST; chain copies: 3; dsDNA, one strand shown
# HSF1, sequence (Q00613 whole entry): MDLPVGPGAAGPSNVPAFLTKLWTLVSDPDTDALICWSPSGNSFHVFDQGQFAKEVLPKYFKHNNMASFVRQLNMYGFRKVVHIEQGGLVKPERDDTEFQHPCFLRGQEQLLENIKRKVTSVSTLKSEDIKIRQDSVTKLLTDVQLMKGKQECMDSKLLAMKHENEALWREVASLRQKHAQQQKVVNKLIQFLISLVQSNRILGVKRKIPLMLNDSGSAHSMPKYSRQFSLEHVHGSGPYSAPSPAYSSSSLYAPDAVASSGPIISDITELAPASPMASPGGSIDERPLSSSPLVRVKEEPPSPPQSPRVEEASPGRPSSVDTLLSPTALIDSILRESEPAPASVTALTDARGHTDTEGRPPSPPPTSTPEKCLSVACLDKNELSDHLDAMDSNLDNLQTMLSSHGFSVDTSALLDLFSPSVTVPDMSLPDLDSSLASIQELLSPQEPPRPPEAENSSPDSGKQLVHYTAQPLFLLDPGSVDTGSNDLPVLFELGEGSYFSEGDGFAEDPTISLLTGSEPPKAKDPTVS
# In short: as §1
# [13] = molecular target: T8, SPIC (Homo sapiens, UniProt Q8N5J4 1-248); conditions: protein: recombinant; tags: N-terminal GST; dsDNA, one strand shown
# T8 sequence: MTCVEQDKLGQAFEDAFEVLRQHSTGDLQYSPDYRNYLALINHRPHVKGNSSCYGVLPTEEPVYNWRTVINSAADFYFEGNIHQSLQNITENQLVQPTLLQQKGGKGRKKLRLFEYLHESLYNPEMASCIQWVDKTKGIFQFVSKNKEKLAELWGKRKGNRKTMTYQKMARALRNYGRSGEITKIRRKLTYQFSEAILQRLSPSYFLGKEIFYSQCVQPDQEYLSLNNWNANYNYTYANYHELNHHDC
# In short: as §1
# [14] = molecular target: ELF4 (Homo sapiens, UniProt Q99607 1-663); conditions: protein: recombinant; tags: N-terminal GST; dsDNA, one strand shown
# ELF4, sequence (Q99607 whole entry): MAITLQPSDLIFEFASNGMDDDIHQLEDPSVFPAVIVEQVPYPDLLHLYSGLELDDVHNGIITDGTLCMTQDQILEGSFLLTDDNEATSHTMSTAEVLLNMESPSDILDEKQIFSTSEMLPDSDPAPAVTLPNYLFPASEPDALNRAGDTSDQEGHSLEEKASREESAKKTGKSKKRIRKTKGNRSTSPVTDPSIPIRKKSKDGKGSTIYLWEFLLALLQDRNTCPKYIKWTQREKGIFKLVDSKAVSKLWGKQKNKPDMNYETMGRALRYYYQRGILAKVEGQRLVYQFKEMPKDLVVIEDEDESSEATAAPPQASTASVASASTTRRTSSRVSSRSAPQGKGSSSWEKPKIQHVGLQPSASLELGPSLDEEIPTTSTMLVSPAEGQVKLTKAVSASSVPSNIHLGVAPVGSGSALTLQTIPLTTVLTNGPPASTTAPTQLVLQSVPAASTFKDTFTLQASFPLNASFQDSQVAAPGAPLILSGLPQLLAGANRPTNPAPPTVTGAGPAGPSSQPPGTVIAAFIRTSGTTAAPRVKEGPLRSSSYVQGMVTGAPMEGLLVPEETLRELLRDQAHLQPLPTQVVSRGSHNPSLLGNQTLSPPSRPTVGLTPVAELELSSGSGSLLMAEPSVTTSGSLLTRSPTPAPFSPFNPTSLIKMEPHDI
# In short: as §1
# [15] = molecular target: T9, ELK4 (Homo sapiens, UniProt P28324-2 1-405); conditions: protein: recombinant; tags: N-terminal GST; dsDNA, one strand shown
# T9 sequence: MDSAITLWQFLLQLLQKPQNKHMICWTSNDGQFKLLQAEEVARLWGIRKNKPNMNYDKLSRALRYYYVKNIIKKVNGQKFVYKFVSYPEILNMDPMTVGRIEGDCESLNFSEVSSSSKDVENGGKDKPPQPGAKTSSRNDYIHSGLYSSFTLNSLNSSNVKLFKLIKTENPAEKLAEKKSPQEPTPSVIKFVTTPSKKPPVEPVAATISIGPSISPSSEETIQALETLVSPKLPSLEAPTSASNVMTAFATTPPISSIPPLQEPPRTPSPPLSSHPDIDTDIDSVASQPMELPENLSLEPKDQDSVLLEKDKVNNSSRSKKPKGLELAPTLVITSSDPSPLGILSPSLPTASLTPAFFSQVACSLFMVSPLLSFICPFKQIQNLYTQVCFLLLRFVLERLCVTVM
# In short: as §1
# [16] = molecular target: T10, ETV2 (Homo sapiens, UniProt O00321 1-342); conditions: protein: recombinant; tags: N-terminal GST; dsDNA, one strand shown
# T10 sequence: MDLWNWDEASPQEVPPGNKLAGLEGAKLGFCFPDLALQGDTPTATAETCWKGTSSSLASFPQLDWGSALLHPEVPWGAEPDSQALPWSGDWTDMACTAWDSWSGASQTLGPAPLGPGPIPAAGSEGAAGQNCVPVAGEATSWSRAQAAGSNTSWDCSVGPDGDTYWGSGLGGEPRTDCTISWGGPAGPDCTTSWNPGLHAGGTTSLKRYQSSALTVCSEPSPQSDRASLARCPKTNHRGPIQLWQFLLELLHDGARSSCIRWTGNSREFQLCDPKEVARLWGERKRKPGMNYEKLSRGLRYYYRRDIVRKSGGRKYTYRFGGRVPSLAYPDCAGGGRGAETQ
# In short: as §1
# [17] = molecular target: T11, ELF3 (Homo sapiens, UniProt P78545 1-371); conditions: protein: recombinant; tags: N-terminal GST; dsDNA, one strand shown
# T11 sequence: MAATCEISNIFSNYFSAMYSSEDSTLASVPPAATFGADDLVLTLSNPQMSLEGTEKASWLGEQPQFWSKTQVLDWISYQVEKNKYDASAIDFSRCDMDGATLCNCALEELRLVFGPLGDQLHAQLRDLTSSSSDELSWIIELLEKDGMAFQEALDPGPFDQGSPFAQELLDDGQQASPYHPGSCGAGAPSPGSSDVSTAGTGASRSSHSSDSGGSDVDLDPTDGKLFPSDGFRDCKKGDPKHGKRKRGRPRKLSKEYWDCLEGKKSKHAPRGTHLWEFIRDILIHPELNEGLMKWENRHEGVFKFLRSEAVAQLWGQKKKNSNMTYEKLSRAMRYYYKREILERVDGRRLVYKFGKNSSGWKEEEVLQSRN
# In short: as §1
# [18] = molecular target: CRX (Homo sapiens, UniProt O43186 1-299); conditions: protein: recombinant; tags: N-terminal GST; dsDNA, one strand shown
# CRX, sequence (O43186 whole entry): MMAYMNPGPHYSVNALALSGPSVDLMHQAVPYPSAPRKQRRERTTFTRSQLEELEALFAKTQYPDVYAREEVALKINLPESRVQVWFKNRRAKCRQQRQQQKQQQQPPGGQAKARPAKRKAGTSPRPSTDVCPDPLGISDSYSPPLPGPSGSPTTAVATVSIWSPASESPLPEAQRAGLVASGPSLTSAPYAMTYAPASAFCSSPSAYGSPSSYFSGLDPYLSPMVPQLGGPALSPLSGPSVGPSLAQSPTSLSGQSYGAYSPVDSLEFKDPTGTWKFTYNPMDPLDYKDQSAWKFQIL
# In short: as §1
# [19] = molecular target: ETV1 (Homo sapiens, UniProt P50549 1-477); conditions: protein: recombinant; tags: N-terminal GST; dsDNA, one strand shown
# ETV1, sequence (P50549 whole entry): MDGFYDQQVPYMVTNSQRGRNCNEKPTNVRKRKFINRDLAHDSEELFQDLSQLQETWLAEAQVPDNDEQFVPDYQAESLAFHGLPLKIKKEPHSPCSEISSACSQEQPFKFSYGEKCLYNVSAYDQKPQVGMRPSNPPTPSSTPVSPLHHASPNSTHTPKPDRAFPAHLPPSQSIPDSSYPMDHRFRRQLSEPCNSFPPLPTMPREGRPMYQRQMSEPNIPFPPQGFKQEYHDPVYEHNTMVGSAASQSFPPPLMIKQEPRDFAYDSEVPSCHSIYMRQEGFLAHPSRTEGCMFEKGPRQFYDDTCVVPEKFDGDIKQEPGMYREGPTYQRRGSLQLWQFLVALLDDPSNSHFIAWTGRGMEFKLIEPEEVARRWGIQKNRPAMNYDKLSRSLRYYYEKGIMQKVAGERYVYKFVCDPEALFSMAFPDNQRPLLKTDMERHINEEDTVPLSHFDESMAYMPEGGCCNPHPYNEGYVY
# In short: as §1
sequence,measurement,setting,value
TTGTTT,binding signal,[1],"1.46 fold enrichment (6-mer frequency, TF over GST control)"
same,binding signal,[2],"1.45 fold enrichment (6-mer frequency, TF over GST control)"
same,binding signal,[3],"1.36 fold enrichment (6-mer frequency, TF over GST control)"
same,binding signal,[4],"1.6 fold enrichment (6-mer frequency, TF over GST control)"
same,binding signal,[5],"1.37 fold enrichment (6-mer frequency, TF over GST control)"
same,binding signal,[6],"1.51 fold enrichment (6-mer frequency, TF over GST control)"
same,binding signal,[7],"1.28 fold enrichment (6-mer frequency, TF over GST control)"
same,binding signal,[8],"1.52 fold enrichment (6-mer frequency, TF over GST control)"
same,binding signal,[9],"1.49 fold enrichment (6-mer frequency, TF over GST control)"
same,binding signal,[10],"1.45 fold enrichment (6-mer frequency, TF over GST control)"
same,binding signal,[11],"1.53 fold enrichment (6-mer frequency, TF over GST control)"
same,binding signal,[12],"1.24 fold enrichment (6-mer frequency, TF over GST control)"
same,binding signal,[13],"1.08 fold enrichment (6-mer frequency, TF over GST control)"
same,binding signal,[14],"1.44 fold enrichment (6-mer frequency, TF over GST control)"
same,binding signal,[15],"1.61 fold enrichment (6-mer frequency, TF over GST control)"
same,binding signal,[16],"1.32 fold enrichment (6-mer frequency, TF over GST control)"
same,binding signal,[17],"1.61 fold enrichment (6-mer frequency, TF over GST control)"
same,binding signal,[18],"1.45 fold enrichment (6-mer frequency, TF over GST control)"
same,binding signal,[19],"1.38 fold enrichment (6-mer frequency, TF over GST control)"
